We go through 22 compounds from PubChem BioAssay (NCATS).

Records with an inconclusive call do not appear. Where a call stands in place of a potency, no number is given. Calls of active or inactive are those of the source. Calls follow the shape of the dose curve; as a rule, active = well fitted inhibition curve with a large enough effect; inconclusive = small, poorly fitted or top-dose-only effect; inactive = flat fitted curve, though single readings scatter.

The assay in a line: qHTS to identify inhibitors of the type 1 interferon - major histocompatibility complex class I in skeletal muscle: primary screen against the NCATS Pharmaceutical Collection (AID 1347407). The settings on record: human skeletal muscle cells, IFN-b-induced MHC-I HiBiT luminescence, 24 h; series mostly up to 45.9 µM. A digest of the protocol: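 Luminescence from HiBiT-tagged endogenous HLA-B*08:01 served as the read-out of IFN-beta-induced MHC class I in CRISPR-engineered C25cl48 myoblasts. Cells received 4 ng/ml IFN-beta plus compound (high final 46 uM, […]) for 24 h.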
Turning to `CC1(C)OC(=O)Nc2ccc(Br)cc21`, the Potency entry is “inactive”.

In the case of `CC(C)(C)c1ccc(C(=O)CCCCl)cc1`, the Potency entry is “inactive”.

On to `COc1ccc2nc(SCc3ncc(C)c(OC)c3C)[nH]c2c1`, for which the Potency result was “inactive”.

For the compound `Cc1cccc(N(C)C(=S)Oc2ccc3c(c2)C2CCC3C2)c1` (configuration not stated), the Potency entry was “inactive”.

`CCCCC(O)/C=C(C)/C=C/C=C/C(=O)N1CCCC1=O` (configuration not stated): the Potency entry is “inactive”.

Turning to `O=C(C1CCCCC1)N1CC(=O)N2CCCc3ccccc3C2C1` (configuration not stated), the Potency result was “inactive”.

Consider `CCO[C@H](Cc1ccc(OCCc2ccc(OS(C)(=O)=O)cc2)cc1)C(=O)O`, for which the Potency result is “inactive”.

For `CC(NN)c1ccccc1` (configuration not stated), the Potency result was “inactive”.

Regarding `OC(CCCN1CCCCC1)(c1ccccc1)c1ccccc1`, the Potency entry was “inactive”.

With `O=C(c1ccccc1)c1ccccc1`, the Potency result was “inactive”.

As to `CC[C@@H]([C@H](C)O)n1ncn(-c2ccc(N3CCN(c4ccc(OC[C@@H]5CO[C@@](Cn6cncn6)(c6ccc(F)cc6F)C5)cc4)CC3)cc2)c1=O`, the Potency result was “inactive”.

Take `O=C(c1cc(O)c(O)c(O)c1)c1ccc(O)c(O)c1O`: the Potency entry was “inactive”.

For `COc1cc(C(=O)NC2CCCNC2)cc(OC)c1OC` (configuration not stated), the Potency entry was “inactive”.

In the case of `CNC(=O)c1c(I)c(NC(C)=O)c(I)c(C(=O)O)c1I`, the Potency result was “inactive”.

Consider `CC(Oc1c(Cl)cccc1Cl)C1=NCCN1` (configuration not stated), for which the Potency entry was “inactive”.

Turning to `CN(C(=O)C(Cl)Cl)c1ccc(OC(=O)c2ccco2)cc1`, the Potency entry was “inactive”.

For `CCN1CCCC1CN` (configuration not stated), the Potency entry is “inactive”.

Take `CCOC(=O)C(O)c1ccccc1` (configuration not stated): the Potency result was “inactive”.

Take `CCOC(=O)C(=O)CCCCCCl`: the Potency entry is “inactive”.

Consider `CCCCCCCCCCCCCCCCCCN(C)C`, for which the Potency result was “inactive”.

As to `C#CC(C)(CC)OC(=O)c1ccccc1C(=O)O` (configuration not stated), the Potency entry is “inactive”.

For the compound `O=C(O)CNC(=O)CNC(=O)CNC(=O)CSC(=O)c1ccccc1`, the Potency entry was “inactive”.
